Inconclusive results are not listed. Activity calls are given as the source filed them. Unless noted, the call rests on the fitted dose curve; in most records, active means well fitted curve in the direction sought with a large enough effect in the repeat runs; inconclusive means weak or mixed curves; inactive means no such curve, though single readings can be large; an effect the other way counts as inactive or inconclusive.
Tests used:
[1] = qHTS assay to identify aromatase inhibitors - cell viability counter screen (AID 743084);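 further: cells stimulated with testosterone during compound exposure; nearly all actives have a fitted effect of over 55% in size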; further: potency means the concentration at half of the fitted maximal effect
[2] = biological target: Aryl hydrocarbon receptor (Homo sapiens) (UniProt P35869); assay: qHTS assay to identify small molecule that activate the aryl hydrocarbon receptor (AhR) signaling pathway (AID 743085); further: nearly all actives have a fitted effect of over 15% in size; further: potency means the concentration at half of the fitted maximal effect;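 on activation: HG2L7.5c1 human HepG2 liver cells with stably integrated DRE-driven firefly reporter; series mostly up to about 70 µM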
Chain of Aryl hydrocarbon receptor (Homo sapiens) (P35869 whole entry, looked up): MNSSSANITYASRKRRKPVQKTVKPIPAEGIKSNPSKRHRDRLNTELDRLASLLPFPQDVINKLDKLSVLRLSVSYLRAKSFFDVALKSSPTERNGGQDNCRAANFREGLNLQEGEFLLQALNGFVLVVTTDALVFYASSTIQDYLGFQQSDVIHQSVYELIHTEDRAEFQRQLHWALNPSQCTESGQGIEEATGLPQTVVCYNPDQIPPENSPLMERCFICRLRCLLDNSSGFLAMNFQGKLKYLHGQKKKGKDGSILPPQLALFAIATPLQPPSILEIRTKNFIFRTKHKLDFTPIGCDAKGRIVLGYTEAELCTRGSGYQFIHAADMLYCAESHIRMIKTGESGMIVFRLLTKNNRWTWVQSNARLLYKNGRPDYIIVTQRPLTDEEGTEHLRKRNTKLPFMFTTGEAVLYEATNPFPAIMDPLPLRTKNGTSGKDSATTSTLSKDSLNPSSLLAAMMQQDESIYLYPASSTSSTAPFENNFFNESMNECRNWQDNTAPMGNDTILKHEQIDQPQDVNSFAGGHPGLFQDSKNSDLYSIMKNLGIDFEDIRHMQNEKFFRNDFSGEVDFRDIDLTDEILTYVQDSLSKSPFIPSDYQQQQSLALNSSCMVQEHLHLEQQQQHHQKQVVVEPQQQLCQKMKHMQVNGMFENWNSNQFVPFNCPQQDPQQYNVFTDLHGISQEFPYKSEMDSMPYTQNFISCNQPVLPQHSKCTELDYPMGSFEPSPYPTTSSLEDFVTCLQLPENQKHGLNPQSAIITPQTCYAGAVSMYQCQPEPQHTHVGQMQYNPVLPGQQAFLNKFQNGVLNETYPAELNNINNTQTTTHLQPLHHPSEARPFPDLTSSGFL
Outline: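 Luminescence (ONE-Glo) from a dioxin-responsive-element luciferase reporter in HG2L7.5c1 HepG2 cells after 24 hr compound exposure at 37C; viability measured by CellTiter-Fluor fluorescence beforehand.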

[3] = qHTS assay to identify small molecule that activate the aryl hydrocarbon receptor (AhR) signaling pathway - cell viability counter screen (AID 743086);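 further: HepG2 liver cells carrying the AhR DRE luciferase reporter; series mostly up to about 70 µM; nearly all actives have a fitted effect of over 45% in size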
Outline: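 Cytotoxicity counter screen: CellTiter-Fluor signal (30 min, 37 C) in 4000 HepG2 cells/well carrying the DRE-luciferase reporter, following 24 h compound exposure at 37 C.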

[4] = biological target: Peroxisome proliferator-activated receptor gamma (Homo sapiens) (UniProt P37231); assay: qHTS assay to identify small molecule agonists of the peroxisome proliferator-activated receptor gamma (PPARg) signaling pathway (AID 743094; active means well fitted activation curve with a large enough effect in the signal ratio in the repeat runs, not every such curve was filed as active; the % refers to the signal ratio)
Chain of Peroxisome proliferator-activated receptor gamma (Homo sapiens) (P37231 whole entry, looked up): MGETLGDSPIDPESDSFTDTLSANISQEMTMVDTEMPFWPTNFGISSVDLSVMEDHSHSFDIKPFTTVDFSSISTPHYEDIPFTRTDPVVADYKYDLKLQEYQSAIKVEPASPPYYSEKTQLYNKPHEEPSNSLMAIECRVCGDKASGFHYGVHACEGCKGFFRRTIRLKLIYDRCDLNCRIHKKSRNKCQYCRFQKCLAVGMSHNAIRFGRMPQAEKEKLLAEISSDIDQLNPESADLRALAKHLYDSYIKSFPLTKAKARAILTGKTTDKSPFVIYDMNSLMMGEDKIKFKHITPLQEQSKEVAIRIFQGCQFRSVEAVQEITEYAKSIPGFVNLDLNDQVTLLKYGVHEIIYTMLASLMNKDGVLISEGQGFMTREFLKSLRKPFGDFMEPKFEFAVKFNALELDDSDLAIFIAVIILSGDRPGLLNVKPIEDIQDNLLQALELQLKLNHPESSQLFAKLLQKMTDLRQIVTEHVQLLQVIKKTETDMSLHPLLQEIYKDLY
Outline: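 Cell-based bla reporter, HEK293H background, PPARg-driven UAS. Pre-incubation 5 h, 37C, 5% CO2. Compound 17 h, 37C. Substrate 1 h RT; fluorescence.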

[5] = qHTS assay to identify small molecule antagonists of the peroxisome proliferator-activated receptor gamma (PPARg) signaling pathway - cell viability counter screen (AID 743194); further: nearly all actives have a fitted effect of over 55% in size; further: potency means the concentration at half of the fitted maximal effect
Outline: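 Viability was measured as CellTiter-Glo luminescence in GeneBLAzer PPARg UAS-bla HEK293H cells. These cells had been exposed 17 h at 37 C to compounds together with rosiglitazone at 50 nM final, with the beta-lactamase readout taken in the same wells.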

[6] = qHTS assay for small molecule agonists of the antioxidant response element (ARE) signaling pathway (AID 743202; active means well fitted activation curve with a large enough effect in the signal ratio in the repeat runs, not every such curve was filed as active; the % refers to the signal ratio; further: potency means the concentration at half of the fitted maximal effect)
Outline: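 Beta-lactamase reporter activity, read as fluorescence intensity, reflects ARE/Nrf2 pathway induction in HepG2 cells after 16 h compound exposure at 37 C; substrate loading was 2 h at room temperature.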

[7] = qHTS assay for small molecule agonists of the antioxidant response element (ARE) signaling pathway - cell viability counter screen (AID 743203; calls by dose curve; further: nearly all actives have a fitted effect of over 55% in size)
Outline: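 Measured in the same wells as the beta-lactamase ARE reporter, this read-out is CellTiter-Glo luminescence from HepG2 ARE-bla cells given compounds for 16 hrs.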

[8] = qHTS assay for small molecule activators of the heat shock response signaling pathway - cell viability counter screen (AID 743209); further: nearly all actives have a fitted effect of over 50% in size; further: potency means the concentration at half of the fitted maximal effect
Outline: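 Same-well multiplex: after 2.5 h room-temperature incubation with LiveBLAzer B/G substrate and fluorescence reading, CellTiter-Glo reagent was added to HSE-bla HeLa cells that had received compound for 5 h at 37 C; luminescence read after 30 min.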

[9] = qHTS assay for small molecule activators of the heat shock response signaling pathway (AID 743210; active means well fitted activation curve with a large enough effect in the signal ratio in the repeat runs, with a control signal flat, not every such curve was filed as active; the % refers to the signal ratio;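 further: HeLa cells with beta-lactamase reporter driven by heat shock elements; series mostly up to about 63 µM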)
Outline: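 Fluorescence from a cleaved B/G FRET substrate (2.5 h, room temp) reports HSE-driven beta-lactamase in HeLa cells treated 5 h at 37 C with DMSO-dissolved compounds.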

[10] = qHTS assay to identify small molecule agonists of the peroxisome proliferator-activated receptor delta (PPARd) signaling pathway - cell viability counter screen (AID 743211); further: nearly all actives have a fitted effect of over 55% in size; further: potency means the concentration at half of the fitted maximal effect
Outline: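 Viability was measured as CellTiter-Glo luminescence (30 min, room temperature) in the same wells as the beta-lactamase readout. GeneBLAzer PPARd UAS-bla HEK293H cells received compound after 5 h plating and were incubated 17 h at 37 C.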

[11] = biological target: Peroxisome proliferator-activated receptor delta (Homo sapiens) (UniProt Q03181); assay: qHTS assay to identify small molecule agonists of the peroxisome proliferator-activated receptor delta (PPARd) signaling pathway (AID 743212; calls by dose curve)
Chain of Peroxisome proliferator-activated receptor delta (Homo sapiens) (Q03181 whole entry, looked up): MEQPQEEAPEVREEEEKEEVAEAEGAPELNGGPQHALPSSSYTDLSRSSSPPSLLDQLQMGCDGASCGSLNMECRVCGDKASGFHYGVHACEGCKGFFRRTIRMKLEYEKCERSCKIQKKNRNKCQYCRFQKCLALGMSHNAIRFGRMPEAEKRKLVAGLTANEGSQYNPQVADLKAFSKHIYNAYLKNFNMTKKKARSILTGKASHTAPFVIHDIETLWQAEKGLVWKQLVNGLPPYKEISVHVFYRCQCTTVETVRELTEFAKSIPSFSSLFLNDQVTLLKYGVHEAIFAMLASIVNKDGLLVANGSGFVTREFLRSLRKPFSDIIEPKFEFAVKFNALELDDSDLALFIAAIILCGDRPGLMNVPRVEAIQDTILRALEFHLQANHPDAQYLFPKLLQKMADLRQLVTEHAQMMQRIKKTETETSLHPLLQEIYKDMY
Outline: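 Steps: seed PPARd-bla HEK293H cells; incubate 5 h, 37 C, 5% CO2; add compounds in DMSO; incubate, 37 C; add LiveBLAzer B/G FRET substrate; hold 2 h at room temperature; measure fluorescence.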

[12] = qHTS assay to identify small molecule antagonists of the peroxisome proliferator-activated receptor delta (PPARd) signaling pathway - cell viability counter screen (AID 743213); further: nearly all actives have a fitted effect of over 50% in size
Outline: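 PPARd-bla HEK293H cells were treated with compounds plus agonist L165041 (300 nM final) for 17 h at 37 C. Viability was then read in the same wells by CellTiter-Glo luminescence after 30 min at room temperature.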

[13] = qHTS assay to identify small molecule agonists of the farnesoid-X-receptor (FXR) signaling pathway - cell viability counter screen (AID 743218); further: nearly all actives have a fitted effect of over 45% in size; further: potency means the concentration at half of the fitted maximal effect
Outline: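 Readout: CellTiter-Glo luminescence, 30 min RT, multiplexed after the FXR-bla FRET reading. HEK 293T FXR-UAS-bla cells received compound 5 h post-plating and were incubated 16 h at 37 C.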

[14] = qHTS assay to identify small molecule antagonists of the farnesoid-X-receptor (FXR) signaling pathway - cell viability counter screen (AID 743221; active means well fitted cell-killing curve with a large enough effect in the repeat runs, not every such curve was filed as active; further: nearly all actives have a fitted effect of over 50% in size; further: potency means the concentration at half of the fitted maximal effect)
Outline: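 Cytotoxicity counter screen run in the FXR-bla reporter wells: HEK 293T cells exposed to compound with 50 uM (final) chenodeoxycholic acid for 16 h, 37 C, then viability measured by CellTiter-Glo luminescence after 30 min, room temperature.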

[15] = biological target: Vitamin D3 receptor (Homo sapiens) (UniProt P11473); assay: qHTS assay to identify small molecule agonists of the vitamin D receptor (VDR) signaling pathway (AID 743222; calls by dose curve)
Chain of Vitamin D3 receptor (Homo sapiens) (P11473 whole entry, looked up): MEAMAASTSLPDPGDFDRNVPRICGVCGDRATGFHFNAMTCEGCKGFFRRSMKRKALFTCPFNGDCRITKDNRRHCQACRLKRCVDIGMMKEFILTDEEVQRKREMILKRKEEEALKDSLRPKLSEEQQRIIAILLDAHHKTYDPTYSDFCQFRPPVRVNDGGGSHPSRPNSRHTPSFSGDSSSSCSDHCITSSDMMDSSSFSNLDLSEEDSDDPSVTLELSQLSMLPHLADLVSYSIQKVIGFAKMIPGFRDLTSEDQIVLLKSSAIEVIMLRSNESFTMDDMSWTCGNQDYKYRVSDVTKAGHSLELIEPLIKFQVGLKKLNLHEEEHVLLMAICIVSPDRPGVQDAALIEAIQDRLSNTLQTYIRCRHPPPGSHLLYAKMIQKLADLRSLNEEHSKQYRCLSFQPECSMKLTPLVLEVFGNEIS
Outline: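 Following 4 h attachment at 37C, VDR-bla cells (2,000 per well) received DMSO-dissolved compounds or controls. After 16 h incubation, LiveBLAzer B/G FRET substrate was added and fluorescence read 2 h later at room temperature.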

[16] = biological target: Vitamin D3 receptor (Homo sapiens) (UniProt P11473); assay: qHTS assay to identify small molecule antagonists of the vitamin D receptor (VDR) signaling pathway (AID 743223; active means well fitted inhibition curve with a large enough effect in the signal ratio in the repeat runs, not every such curve was filed as active; the % refers to the signal ratio; further: potency means the concentration at half of the fitted maximal effect)
Outline: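 Antagonist mode: compound added to VDR-bla cells alongside agonist 1alpha,25-dihydroxyvitamin D3 (3 nM final), incubation 16 h at 37C. Read-out is LiveBLAzer FRET fluorescence, 2 h at room temperature.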

[17] = biological target: Peroxisome proliferator-activated receptor gamma (Homo sapiens) (UniProt P37231); assay: qHTS assay to identify small molecule antagonists of the peroxisome proliferator-activated receptor gamma (PPARg) signaling pathway (AID 743191; calls by dose curve; further: series mostly up to about 63 µM; nearly all actives have a fitted effect of over 30% in size)
Outline: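 Beta-lactamase reporter under UAS control in HEK293H PPARg-bla cells; compound treatment 17 h at 37C. Read-out: fluorescence intensity after 1 h room-temperature incubation with LiveBLAzer B/G FRET substrate.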

[18] = biological target: Peroxisome proliferator-activated receptor delta (Homo sapiens) (UniProt Q03181); assay: qHTS assay to identify small molecule antagonists of the peroxisome proliferator-activated receptor delta (PPARd) signaling pathway (AID 743215; active means well fitted inhibition curve with a large enough effect in the signal ratio in the repeat runs, not every such curve was filed as active; the % refers to the signal ratio;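 further: cells stimulated with agonist L165041 at 300 nM final during compound exposure; series mostly up to about 62 µM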)
Outline: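 Fluorescence from cleaved LiveBLAzer B/G FRET substrate (2 h, room temperature) reports PPARd-driven beta-lactamase in HEK293H UAS-bla cells. Cells had been treated 17 h at 37 C with compound plus 300 nM final L165041.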

[19] = biological target: Bile acid receptor (Homo sapiens) (UniProt Q96RI1); assay: qHTS assay to identify small molecule antagonists of the farnesoid-X-receptor (FXR) signaling pathway (AID 743217; active means well fitted inhibition curve with a large enough effect in the signal ratio in the repeat runs, not every such curve was filed as active; the % refers to the signal ratio)
Chain of Bile acid receptor (Homo sapiens) (Q96RI1 whole entry, looked up): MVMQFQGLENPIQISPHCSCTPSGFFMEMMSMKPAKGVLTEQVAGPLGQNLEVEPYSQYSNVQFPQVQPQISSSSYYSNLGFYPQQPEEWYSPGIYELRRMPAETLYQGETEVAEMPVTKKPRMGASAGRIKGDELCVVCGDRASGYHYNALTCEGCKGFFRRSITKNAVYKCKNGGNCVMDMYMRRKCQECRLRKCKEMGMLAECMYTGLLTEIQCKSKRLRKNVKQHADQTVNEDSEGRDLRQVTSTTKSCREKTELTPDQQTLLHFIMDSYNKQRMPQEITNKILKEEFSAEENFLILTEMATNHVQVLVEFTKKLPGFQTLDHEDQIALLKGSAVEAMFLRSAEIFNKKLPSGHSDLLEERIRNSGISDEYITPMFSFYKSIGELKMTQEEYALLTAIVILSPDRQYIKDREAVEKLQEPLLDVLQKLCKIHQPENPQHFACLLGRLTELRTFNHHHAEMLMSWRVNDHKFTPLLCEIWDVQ
Outline: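 FRET fluorescence after 2 h room-temperature LiveBLAzer loading gives the readout. Prior step: FXR-bla HEK 293T cells, seeded and incubated 5 h, received test compounds plus 50 uM final CDCA for 16 h at 37 °C.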

[20] = biological target: Bile acid receptor (Homo sapiens) (UniProt Q96RI1); assay: qHTS assay to identify small molecule agonists of the farnesoid-X-receptor (FXR) signaling pathway (AID 743220; active means well fitted activation curve with a large enough effect in the signal ratio in the repeat runs, not every such curve was filed as active; the % refers to the signal ratio)
Outline: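 FXR-UAS-bla HEK 293T cells carrying a UAS-driven beta-lactamase reporter were plated for 5 h at 37C/5% CO2, then exposed to DMSO-dissolved Tox21 10K compounds for 16 h at 37C. A LiveBLAzer B/G FRET substrate was loaded for 2 h at room temperature before fluorescence reading.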

Measured: Potency

CCCCCCCCCC(=O)OCC
not listed: [17] | [18] | [19] | [20]
inactive: all other assays above

CCN(CC)C(C)CN1c2ccccc2Sc2ccccc21 (stereo unspecified)
not listed: [6] | [11] | [16] | [19] | [20]
inactive: all other assays above

O=C(CC(=O)c1ccccc1)c1ccccc1
active: [2] 65.7 µM | [6] 23.3 µM
not listed: [15] | [17]
inactive: all other assays above

CCCCCC(CO)CCC (stereo unspecified)
not listed: [9] | [11] | [12] | [17] | [19] | [20]
inactive: all other assays above

O=S(=O)(O)c1ccc(O)c2ncccc12
not listed: [6] | [7] | [9] | [11] | [13] | [16] | [18]
inactive: all other assays above

CC(=O)SCc1ccco1
not listed: [6] | [9] | [10] | [18] | [19]
inactive: all other assays above

CC(O)C1CCCCC1 (stereo unspecified)
not listed: [6] | [8] | [12] | [16] | [18] | [19] | [20]
inactive: all other assays above

O=C(NN1CCCC1)NS(=O)(=O)c1ccc(Cl)cc1
not listed: [5] | [8] | [18]
inactive: all other assays above

CCCC(=O)OCC
not listed: [6] | [16] | [18] | [19] | [20]
inactive: all other assays above

CC(=O)/C=C/C1C(C)=CCCC1(C)C (stereo unspecified)
not listed: [8] | [11] | [17] | [18]
inactive: all other assays above

CN(C)CC/C=C1\c2ccccc2COc2ccccc21
active: [10] 26.6 µM
not listed: [4] | [11] | [12] | [13] | [16] | [17] | [18]
inactive: all other assays above

CC(C)(C)c1ccc(S)cc1
not listed: [3] | [6] | [8] | [9] | [10] | [18] | [19] | [20]
inactive: all other assays above

CC(C)NCC(O)c1cc(O)cc(O)c1 (stereo unspecified)
not listed: [3] | [6] | [7] | [11] | [18] | [19] | [20]
inactive: all other assays above

C=CC[N+]1([C@H]2C[C@H]3[C@@H]4CC[C@H]5C[C@H](OC(C)=O)[C@@H](N6CCCCC6)C[C@]5(C)[C@H]4CC[C@]3(C)[C@H]2OC(=O)CC)CCCCC1
not listed: [3] | [7] | [12] | [19] | [20]
inactive: all other assays above

CCCCCCCCCCCCC(=O)O
inactive: [1] | [2] | [3] | [5] | [7] | [12] | [14]

CCN(CC)CCOc1ccc2c(c1)C(=O)c1cc(OCCN(CC)CC)ccc1-2
inactive: [1] | [2] | [4] | [17] | [7] | [8] | [9] | [11]
active: [5] 29.8 µM | [13] 21.1 µM | [14] 26.6 µM | [16] 21.3 µM

CN(C)C/C=C(/c1ccc(Br)cc1)c1cccnc1
inactive: [1] | [2] | [4] | [17] | [5] | [6] | [8] | [13] | [14] | [16]

C=CC(=O)OCC(C)OCC(C)OCC(C)OC(=O)C=C (stereo unspecified)
active: [1] 48.6 µM | [8] 15.5 µM | [10] 49 µM
inactive: [2] | [3] | [5] | [7] | [14]

Oc1ccc(O)c2c(O)cccc12
inactive: [1] | [3] | [5] | [7] | [10] | [11] | [18] | [13] | [14] | [15]
active: [2] 12.1 µM

Cc1ncsc1CCO
not listed: [4] | [5] | [15] | [16] | [17]
inactive: all other assays above

CCCCCCCCCC=O
not listed: [4] | [6] | [11] | [15] | [17] | [18] | [19] | [20]
inactive: all other assays above

CCOc1cc(OCC)c(C(=O)CCC(=O)O)cc1OCC
inactive: [1] | [2] | [3] | [5] | [7] | [9] | [10] | [18] | [13] | [14]

O=C1c2cccc(O)c2C(=O)c2c(O)cc(CO)cc21
not listed: [4] | [6] | [8] | [11] | [12] | [16] | [17] | [18]
inactive: all other assays above

CC(C(=O)O)c1ccc(-c2ccccc2)c(F)c1 (stereo unspecified)
not listed: [4] | [6] | [8] | [11] | [16] | [17] | [19] | [20]
inactive: all other assays above

NCCCOCCOCCOCCCN
not listed: [3] | [6] | [8] | [11] | [16] | [18] | [19] | [20]
inactive: all other assays above

From PubChem BioAssay (Tox21)
